The values below come from PubChem BioAssay (NCATS).

Inconclusive results are not listed. Activity calls are given as the source filed them. Calls follow the shape of the dose curve; as a rule, active = well fitted inhibition curve with a large enough effect; inconclusive = small, poorly fitted or top-dose-only effect; inactive = flat fitted curve, though single readings scatter.
% is scaled to controls: 0 for no effect and ±100 for the full control effect; potency is read from the fitted curve at half-maximal effect.

For the assay, the system named is NIH3T3. The experiment in a line: Cytotoxic Profiling of Annotated Libraries Using Quantitative High-Throughput Screening (AID 1296008). Also: nearly all actives have a fitted effect of over 60% in size. As to conditions: Five cell lines viability, CellTiter-Glo ATP luminescence, 48-72 h; max response: active compounds read low. A digest of the protocol:
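Cytotoxicity was measured as CellTiter-Glo ATP luminescence, read after 10 min at room temperature. Compound treatment of the cells lasted 48 or 72 hr at 37 degrees Celsius in a qHTS format.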
(In ATP-based viability assays light output follows the ATP content of the culture.)
Take `CC1(O)CC(O)C2(O)C=COC(O[C@@H]3O[C@H](CO)[C@@H](O)[C@H](O)[C@H]3O)C12` (stereo partly drawn): the max response was -15.6% (inactive).

In the case of `Nc1nc2c(ncn2[C@@H]2O[C@H](CO)[C@@H](O)[C@H]2O)c(=O)[nH]1`, the outcome was inactive.

Consider `C=C1C(O)C(O)C2(CC3C(C)=CCC4C(C)(CO)CCCC34C)OC2C1O` (stereo not drawn), for which the max response is -5.46% (inactive).

For the compound `CCOCCn1nc(CC)c2nc(N3CCC(C(=O)O)CC3)nc(Nc3cc(C)ccn3)c21`, the max response was 3.17% (inactive).

Turning to `CN(C)C/C=C/C(=O)Nc1cccc(C(=O)Nc2ccc(Nc3nccc(-c4cccnc4)n3)cc2)c1`, the Potency was 10.3 µM (active).

As to `C/C=C(\C)C(=O)OCC1OC(OC2OC(COC(=O)/C(C)=C/C)C(OC3OC(CO)C(OC(=O)/C(C)=C/C)C(OC(=O)/C(C)=C/C)C3O)C(O)C2O)C(O)C(O)C1OC1OC(CO)C(OC(=O)/C(C)=C/C)C(OC(=O)/C(C)=C/C)C1O` (stereo not drawn), the max response was -26.7% (inactive).

In the case of `COC(=O)C12CCC(C)C(C)C1C1=CCC3C4(C)CCC(OC(C)=O)C(C)(C)C4CCC3(C)C1(C)CC2` (stereo not drawn), the result was inactive.

With `COC1CC(O[C@H]2CC[C@@]3(C)C(=CC[C@]4(O)C3[C@H](OC(C)=O)[C@@H](OC(=O)c3ccccc3)[C@]3(C)[C@@H](C(C)=O)CC[C@@]34O)C2)OC(C)C1OC1CC(OC)C(OC2CC(OC)C(OC3OC(C)C(OC4OC(CO)C(O)C(O)C4O)C(OC)C3O)C(C)O2)C(C)O1` (stereo partly drawn), the max response is -0.853% (inactive).

In the case of `O=S(=O)(NCC1CC1)c1ccc(Nc2nccc(N3CCCc4cc(O)ccc43)n2)cc1`, the Potency was 5.8 µM (active).

Take `CNS(=O)(=O)CC1CCC(N(C)c2ncnc3[nH]ccc23)CC1` (stereo not drawn): the max response was -10.7% (inactive).

On to `C/C(=C\CCC(C)CCO)C(=O)O[C@@H]1[C@@H](O)[C@H](OC2OC=C(C(=O)O)C3CCC(C)(O)C23)O[C@H](CO)[C@H]1O` (stereo partly drawn), for which the max response was -17.6% (inactive).

Turning to `C[C@H](Oc1ccc(S(C)(=O)=O)cc1C(=O)N1CCN(c2ncc(C(F)(F)F)cc2F)CC1)C(F)(F)F`, the max response was -19.7% (inactive).

As to `CC(=O)O[C@H]1C[C@@]2(C)[C@@H](CC[C@H]3[C@@]4(C)C=CC(=O)[C@@H](C)[C@@H]4[C@H](O)C(=O)[C@@]32C)/C1=C(/CCC=C(C)C)C(=O)O`, the max response was -3.01% (inactive).

For `C[C@@H]1CN(Cc2ccccc2)C[C@H]1c1nc2c(cnn2C2CCOCC2)c(=O)[nH]1`, the max response was -13.9% (inactive).

As to `COC(=O)CCc1cc2ccoc2c(OC)c1O[C@@H]1O[C@H](CO)[C@@H](O)[C@H](O)[C@H]1O`, the max response is 0.737% (inactive).

As to `COc1ccc(Cl)c(Nc2nc3ccccc3nc2NS(=O)(=O)c2cccc(NC(=O)C(C)(C)N)c2)c1`, the max response was -15.2% (inactive).

Consider `CC[C@H](CO)Nc1nc(NCc2ccc(-c3ccccn3)cc2)c2ncn(C(C)C)c2n1`, for which the Potency is 0.517 µM (active).

Regarding `CC(C)C[C@H](CC(=O)NO)C(=O)N[C@@H](Cc1ccc2ccccc2c1)C(=O)N[C@@H](C)C(=O)NCCN`, the max response is -2.62% (inactive).

Turning to `O=C(O)c1ccc(OC2OC(CO)C(O)C(O)C2O)cc1` (stereo not drawn), the max response was 1.85% (inactive).

As for `C[C@H](NC(=O)CCc1nc2ccccc2c(=O)[nH]1)c1ccccc1`, the max response is -5.46% (inactive).

Turning to `CC1(C)CC[C@]2(C(=O)O)CC[C@]3(C)C(=CCC4[C@@]5(C)CC[C@H](O[C@@H]6O[C@H](CO)[C@@H](O)[C@H](O)[C@H]6O[C@@H]6O[C@H](CO)[C@@H](O)[C@H](O)[C@H]6O)[C@@](C)(CO)C5CC[C@]43C)[C@@H]2C1` (stereo partly drawn), the call was inactive.

`O=C(O)c1ccc(CN2CCC(CN[C@@H]3C[C@H]3c3ccccc3)CC2)cc1`: the max response was -26% (inactive).

In the case of `CC1C(=O)CC2C3CCC(C(=O)O)C12CC3(C)CO` (stereo not drawn), the max response was -4.76% (inactive).

Turning to `OC[C@H]1O[C@@H](Oc2cc(O)c3c(c2)O[C@@H](c2ccc(O)cc2)[C@H](O)C3)[C@H](O)[C@@H](O)[C@@H]1O`, the result was inactive.

`NC(=O)Nc1cc(-c2cccc(F)c2)sc1C(=O)NC1CCCNC1` (stereo not drawn): the Potency is 0.517 µM (active).

For `CC(C)NCC(C(=O)N1CCN(c2ncnc3c2C(C)CC3O)CC1)c1ccc(Cl)cc1` (stereo not drawn), the max response is 3.08% (inactive).

On to `CCO[C@@H]1OC(=O)C[C@@H]1NC(=O)[C@@H]1CCCN1C(=O)[C@@H](NC(=O)c1ccc(N)c(Cl)c1)C(C)(C)C`, for which the max response was -4.45% (inactive).

As to `CC1(C)CC[C@]2(C(=O)O[C@@H]3O[C@H](CO)[C@@H](O)[C@H](O)[C@H]3O)CC[C@]3(C)C(=CCC4[C@@]5(C)C[C@@H](O)[C@H](O)[C@](C)(C=O)C5CC[C@]43C)[C@@H]2[C@@H]1O` (stereo partly drawn), the max response is 0.296% (inactive).
